High-throughput results: PubChem, The Scripps Research Institute Molecular Screening Center
DAX1 inh-1 – DAX1 (NR0B1) inhibition, primary screen | HEK293T StAR-luciferase reporter, SF-1/DAX-1 repression relief | inhibition, % at 6.8 µM | actives 1.1% (n = 370,000);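 active = inhibition above the mean over all tested compounds plus 3 SD, cut at about 3.6% in these data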;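 also: 0% = DAX-1 cells with DMSO and 100% = cells lacking DAX-1 with DMSO; higher inhibition means more luminescence from relief of DAX-1 repression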
hgDAF-12 ag – hgDAF-12 agonism, primary luciferase screen; HEK293 GAL4-hgDAF12 UAS-luciferase reporter, agonist luminescence; normalized to butyrate control; activation, % at 6.8 µM; actives 1.8% (n = 370,000);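 active = activation above a cutoff set at the mean of all screened compounds plus 3 SD, cut at about 10% in these data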;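 also: 0% = DMSO wells and 100% = sodium butyrate wells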
ssDAF-12 act – activates DAF-12 receptor from parasite S. stercoralis. HEK293 ssDAF-12/GRIP1 lit1-tk-luc reporter, luminescence; % of 3 µM dafachronic acid response. activation, % at 6.8 µM. actives 1% (n = 370,000);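 active = activation above the mean over all tested compounds plus 3 SD, cut at about 0.9% in these data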;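 also: 0% = DMSO-only wells and 100% = 3 µM delta7-dafachronic acid wells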
DAX1 inh-2 – NR0B1 (DAX1) inhibition; P51843; actives 0.99% (n = 340,000); HEK293 Gal4-DAX1 luciferase reporter, luminescence; inhibition, % at 6.75 µM;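 active = inhibition above the mean over all tested compounds plus 3 SD, cut at about 4.2% in these data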;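 also: 0% = DAX1-transfected cells with DMSO and 100% = empty-vector control cells with DMSO; inhibition shows as a rise in luminescence from relieved DAX1 repression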
Target sequence (P51843 207-470 limits assumed): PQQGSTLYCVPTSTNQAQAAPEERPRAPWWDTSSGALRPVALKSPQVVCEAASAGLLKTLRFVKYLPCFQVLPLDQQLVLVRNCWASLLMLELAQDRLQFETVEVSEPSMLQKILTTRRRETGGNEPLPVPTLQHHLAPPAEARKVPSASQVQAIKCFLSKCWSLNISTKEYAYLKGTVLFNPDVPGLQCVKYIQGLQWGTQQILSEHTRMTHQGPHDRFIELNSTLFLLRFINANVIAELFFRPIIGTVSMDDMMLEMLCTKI
hcDAF12 agonist – activators of H. contortus DAF-12 nuclear receptor. activation, % at 6.8 µM. actives 1.4% (n = 370,000). HEK293 hcDAF-12 lit1-tk-luc reporter, luminescence; 0% DMSO, 100% Δ7-dafachronic acid;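 active = activation above the mean of all tested compounds plus 3 SD, cut at about 5.5% in these data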;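 also: 100% = response to 3 µM Δ7-dafachronic acid high control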
* marks the source's active call; other numbers are inactive results; nt = not tested or not shown. An excerpt weighted towards active compounds, which were near 4.1% of everything screened.

SMILES	DAX1 inh-1	hgDAF-12 ag	ssDAF-12 act	DAX1 inh-2	hcDAF12 agonist
COc1cc(-n2c(C)nc3cc(C(=O)N4CCCC4)ccc32)cc(OC)c1OC	1.0	0.2	-0.7	nt	-3.2
COc1ccc(N=Nc2cc(OC)c(N)cc2OC)cc1	-0.7	1.6	-0.3	-3.7	2.4
Cc1cc(N2CCC[C@@H]2C)nc2ccccc12	nt	0.8	-1.1	nt	-1.4
O=C(Nc1cccc(Cl)c1)c1ccccc1NC(=O)C1CCCCC1C(=O)O (stereo not drawn)	0.1	10.7*	0.1	1.4	1.6
CCN(CC)CCN(C(=O)c1ccc(C(=O)c2ccccc2)cc1)c1nc2cc3c(cc2s1)OCO3	2.2	3.1	-1.2	-0.4	-0.8
O=C1CCC[C@H]2C[C@H](NCc3cccc(Cl)c3)CC[C@]23CCCN13	nt	-1.2	-1.1	nt	1.3
O=C(CCc1ccccc1)N[C@H]1[C@H](O)CCC[C@@]12C(=O)N(Cc1ccccc1)c1ccc(-c3ccccc3)cc12	-0.7	-1.1	-0.7	nt	-0.3
COc1ccc(C2C(C(=O)NCCN(C)C)c3ccccc3C(=O)N2C)cc1OC (stereo not drawn)	-1.5	1.1	-1.2	4.6*	-1.1
CCOC(=O)c1sc(NC(=O)CSc2nncn2C)nc1C	-0.4	4.3	-1.6	5.2*	1.2
CC(NC(=O)Cc1ccccc1[N+](=O)[O-])c1ccccc1 (stereo not drawn)	-0.2	5.8	-0.5	nt	6.3*
COC(=O)c1ccc(NC(=O)C(=O)c2c[nH]c3ccccc23)cc1	0.4	3.6	1.8*	0.6	6.3*
COc1ccc(CNC(=O)CSc2ccsc2[N+](=O)[O-])cc1	1.9	6.5	1.3*	0.3	3.3
O=C(C(O)c1ccccc1)N1N=C(c2ccccc2)CC1(O)C(F)(F)F (stereo not drawn)	-0.2	-1.7	-0.9	0.6	-0.8
CC(=O)NNc1ncnc2c1cnn2-c1ccccc1	-0.2	-0.6	-1.6	-0.1	0.4
c1ccc(-c2cn3nc(-c4ccccc4)sc3n2)cc1	nt	nt	nt	5.6*	nt
Cc1cc(C)n(-c2ccc(C(=O)OCC(=O)Nc3cc(Cl)ccc3[N+](=O)[O-])cc2)n1	-0.2	1.8	1.2*	-0.7	5.3
O=C(N/N=C/c1cn(-c2ccccc2)nc1-c1cccnc1)c1cccnc1	-1.6	-1.0	-1.6	0.3	-2.4
CCOc1ccc(-c2ccc(SCc3ccccn3)nn2)cc1	1.4	9.6	-1.8	-0.1	3.5
C#CC(=O)CC1(CN(Cc2ccccc2)C(=O)OC(C)(C)C)CCCCC1	0.1	3.0	-1.3	-1.1	-0.1
O=C(NCc1nc2ccccc2[nH]1)c1ccco1	0.4	2.0	-0.7	0.2	-0.4
CC(C)(C)c1ccc(-c2nnc(SCC(=O)c3ccc4ccccc4c3)n2-c2ccc(Cl)cc2)cc1	-0.2	-2.9	-1.2	nt	2.1
O=C(CSc1ccsc1[N+](=O)[O-])NCCc1ccc(Cl)cc1	0.0	-3.0	-0.4	0.7	0.3
Cc1csc2ncc(C(=O)Nc3ccccc3F)c(=O)n12	0.7	6.0	0.3	1.4	6.2*
COc1ccc(C(=O)N/N=C(/C)c2cccc(NC(=O)c3ccccc3F)c2)cc1	1.1	5.9	-0.6	0.6	3.3
C/C(=N\Nc1nc(C(C)(C)C)cs1)c1ccc(O)cc1	0.1	-0.4	0.1	-0.7	5.8*
SMILES	DAX1 inh-1	hgDAF-12 ag	ssDAF-12 act	DAX1 inh-2	hcDAF12 agonist
CC(=O)Nc1cccc(Oc2cnc3ccccc3n2)c1	2.1	5.7	-0.2	4.6*	4.2
Cc1[nH]c2ccccc2c1CCN(Cc1cccs1)C(=O)Nc1cccc2c1OCO2	0.6	10.6*	-0.2	nt	5.4
CCOC(=O)CSc1nc2cc(OCC)ccc2cc1C#N	2.3	11.2*	-0.2	1.4	1.9
CCN1CCN(c2ccc(Nc3ccnc4ccccc34)cc2)CC1	1.1	8.0	0.3	1.9	3.6
NCCOc1cnn(-c2ccccc2Cl)c(=O)c1Cl	0.3	0.9	1.0*	3.2	2.2
O=c1[nH]nc(Cc2ccc(Cl)cc2)c2ccccc12	0.4	-0.4	-0.9	-0.7	-1.6
CCN(CC)c1ccc(/C=N/NC(=O)Nc2ccccc2)cc1	1.5	10.9*	0.3	1.9	4.2
OCCCNc1nc(-c2ccc(Cl)cc2)nc2ccccc12	0.1	0.8	-1.0	-1.0	-0.5
CC(=O)c1ccc(NC(=S)NC(=O)c2c(Cl)c(C)nn2C)cc1	-0.1	-2.8	-0.7	4.7*	-1.2
Cc1ccc(Nc2nc(N)nc(N)c2N=O)cc1Cl	1.6	1.5	-0.7	nt	-0.7
CCC(C)CNC(=O)c1oc(=O)c2ccccc2c1-c1ccc(C)cc1 (stereo not drawn)	-0.5	-2.7	-1.8	nt	1.3
CC(/C=C/C=C/c1ccccc1)=N\NC(=O)c1cccnc1	-1.2	5.8	-1.1	4.5*	-0.3
O=C(OCCCN1CCC2(CCCCC2)C1=O)c1ccccc1	0.7	-0.8	-0.9	nt	-0.9
CN(C)CCN1C(=O)C(=O)/C(=C(/O)c2ccc3c(c2)OCCO3)C1c1ccccn1 (stereo not drawn)	0.1	3.7	-1.0	5.2*	1.3
Cc1c(C)c2ccc(OCC(=O)Nc3ccccn3)cc2oc1=O	3.5	3.0	0.1	4.1	0.8
CCCCSc1nnc(-c2ccccc2N)c(=O)[nH]1	0.9	11.1*	-0.3	0.2	5.9*
CSc1nnc(-c2ccccc2SC)o1	0.5	-0.9	-1.5	-0.1	-1.6
CCNc1nc(NCC)nc(N/N=C/c2ccc(Br)cc2)n1	0.0	-2.6	-2.0	-0.6	-1.1
CC(NC(=S)Nc1ccc(S(=O)(=O)N2CCOCC2)cc1)C1CC2CCC1C2 (stereo not drawn)	0.2	0.7	-1.7	-0.8	-2.4
CC(C)C[C@H]1CN(CCCC[C@@H]2CNC(=O)C(=O)N2CC2CCCCC2)C(=O)C(=O)N1CCc1ccc(O)cc1	-0.4	-1.9	-0.4	nt	-1.1
O=C(c1cccc(C(F)(F)F)c1)N1CC[C@H]2[C@H](CCCN2Cc2ccc(F)cc2)C1	-0.2	0.4	-0.3	nt	0.4
COc1ccc(N2C(=O)c3[nH]nc(-c4ccccc4)c3C2c2cccc(C(F)(F)F)c2)cc1 (stereo not drawn)	-0.8	-3.2	-1.3	nt	-0.6
Cc1nc(-c2ccc(NC(=O)/C=C\C(=O)O)cc2)cs1	0.4	9.2	-0.8	-2.4	-0.8
Cc1cc(C(=O)N/N=C/c2ccncc2)c(C)o1	0.2	0.7	-1.1	4.8*	-0.9
c1ccn2c(c1)nc1c2nc2ccccn21	2.0	13.1*	1.1*	2.9	1.1
c1ccc(N2CCN(c3ccccc3)C2c2cccs2)cc1	0.4	7.2	-1.7	7.7*	0.7
C[C@@H]1CN([C@@H](C)CO)C(=O)c2cc(N(C)C)ccc2O[C@@H]1CN(C)Cc1ccncc1	0.2	1.7	1.3*	1.2	-1.1
CCCCc1nc2ccccc2[nH]1	0.8	1.6	-1.5	-0.4	0.0
